# Test results published in article PMC4336329 (PLoS ONE, 2015).
# The whole screen tested about 310,000 compounds, of which about 2,200 (0.71%) showed an effect of 50% or more. Effects have a minus sign here. The sample holds strong results, similar compounds and a random draw of the others, so the mix is not that of the screen.
# Molecular target: human ether-à-go-go-related gene (hERG) potassium channel (human, UniProt Q12809)
# Assay: primary screen, population patch clamp on CHO cells stably expressing hERG; higher = less effect of the substance
# Chain of human ether-à-go-go-related gene (hERG) potassium channel (Q12809 whole entry, looked up): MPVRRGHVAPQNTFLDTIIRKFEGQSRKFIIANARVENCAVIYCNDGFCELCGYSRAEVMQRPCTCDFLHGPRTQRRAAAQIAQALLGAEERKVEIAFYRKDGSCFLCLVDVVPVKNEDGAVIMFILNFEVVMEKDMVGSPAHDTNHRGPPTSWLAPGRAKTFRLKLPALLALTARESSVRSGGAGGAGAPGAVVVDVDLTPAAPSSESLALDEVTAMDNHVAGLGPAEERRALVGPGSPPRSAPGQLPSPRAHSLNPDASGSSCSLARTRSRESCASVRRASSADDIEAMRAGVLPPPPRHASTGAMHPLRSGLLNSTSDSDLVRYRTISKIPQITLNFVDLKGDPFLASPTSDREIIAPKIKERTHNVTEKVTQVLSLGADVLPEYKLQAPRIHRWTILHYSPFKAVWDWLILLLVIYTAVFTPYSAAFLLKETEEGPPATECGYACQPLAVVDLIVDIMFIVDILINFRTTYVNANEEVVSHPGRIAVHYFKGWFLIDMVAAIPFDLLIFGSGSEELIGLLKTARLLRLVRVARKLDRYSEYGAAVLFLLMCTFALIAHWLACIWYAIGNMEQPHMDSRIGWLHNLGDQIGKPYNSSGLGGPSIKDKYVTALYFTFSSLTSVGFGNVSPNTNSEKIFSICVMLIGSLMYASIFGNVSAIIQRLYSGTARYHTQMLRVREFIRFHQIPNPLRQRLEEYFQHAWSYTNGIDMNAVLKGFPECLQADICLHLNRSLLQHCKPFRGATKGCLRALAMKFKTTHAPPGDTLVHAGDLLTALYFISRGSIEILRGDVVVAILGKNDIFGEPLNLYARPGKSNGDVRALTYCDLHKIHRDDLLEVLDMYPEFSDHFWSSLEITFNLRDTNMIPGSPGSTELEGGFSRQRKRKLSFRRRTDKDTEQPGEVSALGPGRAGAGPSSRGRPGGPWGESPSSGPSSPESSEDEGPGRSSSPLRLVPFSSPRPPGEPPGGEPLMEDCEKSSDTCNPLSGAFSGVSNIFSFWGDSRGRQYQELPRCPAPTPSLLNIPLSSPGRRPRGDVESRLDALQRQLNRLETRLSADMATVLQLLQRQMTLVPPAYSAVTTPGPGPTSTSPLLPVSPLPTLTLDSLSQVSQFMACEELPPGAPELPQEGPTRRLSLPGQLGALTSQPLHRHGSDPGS
row,Structure (SMILES),"hERG current change (%, negative = inhibition) at 1uM"
1,CCOC(=O)C1(CC2CCCCO2)CCN(Cc2ccc(OC)cc2F)CC1 (stereo not drawn),-19.8%
2,CC(CCc1ccc(O)cc1)NCCc1ccc(O)c(O)c1.Cl (stereo not drawn),2.55%
3,O=C(c1ccc(=O)[nH]c1)N1CCN(S(=O)(=O)c2ccc3ccccc3c2)CC1,6.52%
4,O=C(CN1CCN(C(C(=O)Nc2ccc(F)cc2)c2ccccc2)CC1)NC1CC1 (stereo not drawn),-2.24%
5,COc1ccc(NC(=O)CSc2nnc(Cn3cnc([N+](=O)[O-])n3)n2C)cc1,12.5%
6,CC[n+]1c(/C=C/C=C/N(C(C)=O)c2ccccc2)sc2ccccc21.[I-],-52.2%
7,COc1ccc(C(=O)C2CCCN(Cc3cn[nH]c3-c3ccc(F)cc3)C2)cc1OC (stereo not drawn),-25.9%
8,CCCOC(=O)c1ccc(NC(=O)/C=C/c2cccs2)cc1,7.88%
9,Cc1cccc(OCC(=O)Nc2ccc3c(c2)nc(CCN2CCN(C)CC2)n3C)c1,-6.31%
10,CCOC(=O)C1(Cc2cccc(F)c2)CCN(Cc2cnn(CC)c2)CC1,-4.74%
11,O=C(Nc1cccc(Cl)c1N1CCCC1)c1ccc(Br)o1,-5.81%
12,CC1=CCC(C(=O)O)C(C(=O)Nc2cccnc2)C1 (stereo not drawn),5.97%
13,O=C(NCc1cccs1)c1cc(S(=O)(=O)N2CCOCC2)c(Cl)cc1Cl,-78.4%
14,COc1cc(OC)c(C2=NOC(C(=O)N3CCN(C(=O)c4ccco4)CC3)C2)cc1Cl (stereo not drawn),-12.8%
15,CC1=C(C)C(=O)N(c2ccccn2)C1=O,11.4%
16,CC[C@]12CCCN3CCc4c(n(c5ccccc45)C(=O)C1)[C@@H]32,-70.5%
17,c1ccc(-c2nc3nonc3c3nc4ccccc4n23)cc1,-1.03%
18,COc1cc2c(cc1OC)CN(CC(=O)Nc1ccccc1C(=O)NC1CC1)CC2,-6.04%
19,CSc1ccc(CN(C)CC(=O)NCc2ccccc2)cc1,-11.1%
20,CC(C)Oc1cccc(C(=O)C2CCCN(Cc3ccc(Oc4ncccn4)cc3)C2)c1 (stereo not drawn),-7.28%
21,O=C(Nc1c(F)c(F)c(F)c(F)c1F)C1CCCCC1,5.93%

row,Structure (SMILES),"hERG current change (%, negative = inhibition) at 1uM"
1,CCOc1ccccc1N1CCN(C(=O)CCCN2C(=O)c3cccc4cccc(c34)C2=O)CC1,2.15%
2,O=C(NNC(=S)Nc1ccc(F)cc1)c1ccccc1OC(F)F,6.53%
3,CCCCN(CCCC)CCNC(=O)CN1C(=O)CSc2ccc(S(=O)(=O)N3CCCCC3)cc21,-51.7%
4,CCOc1ccc(/C=N/N2C(C)CCCC2C)cc1 (stereo not drawn),12%
5,COc1ccc(C2CC(=O)N(CCC[NH+](C)CCc3ccc(OC)c(OC)c3)C2)cc1.O=C([O-])C(=O)[O-] (stereo not drawn),-72.9%
6,CCN(CC1CCCO1)C(=O)c1cc(COc2ccccc2SC)on1 (stereo not drawn),-58.9%
7,Cc1cc(C)c(N2C(=O)C3C4CC(=O)C(c5ccccc54)C3C2=O)c(C)c1 (stereo not drawn),3.35%
8,C/C(=N\NC(=O)CN1CCN(Cc2ccc(C)cc2)CC1)c1ccncc1,-77.9%
9,COc1ccc(N2CCc3c(C)nc4c(OC)cc(OC)cc4c32)c(OC)c1,-47.6%
10,CN(CC1CCCN(CCc2ccccc2F)C1)C(=O)c1ccoc1 (stereo not drawn),-25.9%
11,CN(CCCNC(=O)C1CCC(=O)N1Cc1ccccc1Cl)c1ccccc1 (stereo not drawn),19.2%
12,Cc1c(F)cccc1NC(=O)CSCC(=O)Nc1ccccc1,5.59%
13,COc1ccc(S(=O)(=O)Nc2ccc(Cc3ccncc3)cc2)cc1OC,7.28%
14,O=C(O)c1ccc(CSc2nnnn2-c2ccc(F)cc2)cc1,6.99%
15,Cc1ccc(S(=O)(=O)Cn2nnnc2C(CC(C)C)N2CCN(C(=O)c3ccco3)CC2)cc1.Cl (stereo not drawn),7.63%
16,O=[N+]([O-])c1ccc(OCCCCN2CCCCC2)cc1,-59.4%
17,COc1ccc(Nc2nc(N3CCCC3)c3ccccc3n2)cc1.Cl,-15%
18,O=C(Cn1c(=O)cnc2ccccc21)N1CCN(S(=O)(=O)c2ccccc2Br)CC1,36.9%
19,COc1ccc(NC(=O)CSc2n[nH]c(-c3ccccn3)n2)cc1,13%
20,Cl.Cn1c2c(c3ccccc31)CCN1CCC[C@]21c1ccccc1,12.1%
21,CCn1ccnc1CN1CCC(n2nccc2NC(=O)c2ccccc2OC)CC1,-64.9%

row,Structure (SMILES),"hERG current change (%, negative = inhibition) at 1uM"
1,O=C(COc1ccccc1)NNc1c2ccccc2nc2ccccc12,4.4%
2,c1csc(CNc2nc3ccccc3n2CCN2CCOCC2)c1,-9.4%
3,O=c1[nH]c(SCc2ccccc2)nc2c1cnn2-c1ccc(F)cc1,4.7%
4,CC(C)CC(=O)C1CCCN(C(=O)c2ccc3oc(Cc4ccccc4)nc3c2)C1 (stereo not drawn),11.9%
5,c1ccc2c(c1)nnn2Cc1nnc2sc(-c3ccc4c(c3)OCCO4)nn12,9.84%
6,CCCCn1c(N)c(C(=O)NCCN2CCOCC2)c2nc3ccccc3nc21,-21%
7,COc1ccc(OC)c(C2C(C(N)=O)=C(C)Nc3nc(CCCO)nn32)c1 (stereo not drawn),15.5%
8,COc1ccc(/C=C(\NC(=O)c2ccc(C)cc2)C(=O)NCCCn2ccnc2)cc1,-91.7%
9,CC(NCC(=O)NCCc1ccc(S(N)(=O)=O)cc1)c1ccc(F)cc1 (stereo not drawn),15.1%
10,CCN(C(=O)c1cc2c(=O)n3cccc(C)c3nc2n1CCCOC)C1CCCCC1,4.12%
11,COC(=O)CSc1nnc(-c2ccoc2C)n1-c1ccc(OC)cc1,8.81%
12,COc1ccc(COc2ccsc2C(=O)Nc2ccc(Cl)c(Cl)c2)cc1,13.6%
13,CCc1oc(C(=O)O)cc1COC,-4.45%
14,COc1ccc(-n2nc3c(N4CCC(C(=O)NCCc5ccco5)CC4)nnc(C)c3c2C)cc1,19.1%
15,CC(C)OCCCn1c(SC(C)C(=O)NCC2CCCO2)nc2cc(Cl)ccc2c1=O (stereo not drawn),7.81%
16,Oc1c(Cl)cc(Cl)cc1C=Nc1ccc2c(c1)OCCO2,16%
17,CCOC(=O)c1nc2cc3n(c(CC(C)C)c-2c1C)CC(C)=C3C.Cl,-54.2%
18,CCN(CC)CCN(Cc1cc2cc(C)ccc2[nH]c1=O)C(=O)Nc1ccccc1OC,-22.2%
19,O=C(O)c1cccc(O)c1O,8.42%
20,O=C(CCN1CCOCC1)Nc1ccc2c(c1)CCC2,3.78%
21,Cc1cccc(NCc2nc3ccccc3n2Cc2ccccc2)c1,12%

row,Structure (SMILES),"hERG current change (%, negative = inhibition) at 1uM"
1,CCCCCn1c(N)c(C(=O)NCCN2CCOCC2)c2nc3ccccc3nc21,-0.506%
2,O=C(NCCn1cccn1)c1ccc(OC2CCN(CCc3ccccc3)CC2)cc1,-1.71%
3,O=C(Nc1cccc(F)c1)N1CCC(n2c(=O)[nH]c3ccccc32)CC1,2.25%
4,Cc1ccc(CN2CCN(CC(=O)NCCCN3CCN(c4ccc(F)cc4)CC3)C2=O)cc1,-56.6%
5,COc1ccccc1C(=O)Nc1ccccc1N1CCN(C(=O)c2ccc(Cl)cc2)CC1,-85.2%
6,O=C(OCC(=O)C12CC3CC(CC(C3)C1)C2)c1cnccn1,8.15%
7,COc1cc2c(cc1OC)CN(CC(=O)Nc1ccc(Cl)cc1Cl)CC2,2.03%
8,N#CNC(N)=Nc1cccc(Cl)c1,16.4%
9,O=Cc1c(NCCc2ccc(F)cc2)c2ccccc2[nH]c1=O,4.06%
10,COc1ccccc1S(=O)(=O)Cc1ccc(C(=O)NCCCN2CCN(c3ccc(F)cc3)CC2)o1,-68.3%
11,O=C(COc1ccc(S(=O)(=O)N2CCOCC2)cc1)Nc1cccc([N+](=O)[O-])c1,9.62%
12,CN1CCN(CC#CC(C)(O)C2CC3C=CC2C3)CC1.Cl (stereo not drawn),10.8%
13,COc1ccc(CC2(CO)CCN(Cc3cccn3-c3ccccn3)CC2)cc1,-84.2%
14,O=C(Nc1ccccc1Cl)c1ccc(S(=O)(=O)NCC2CCCO2)cc1 (stereo not drawn),-7.62%
15,c1cncc(-c2nnc(SCc3cccc4ccccc34)o2)c1,0.0047%
16,CCOCCCNC(=O)CNC(=S)N(Cc1ccccc1F)C1CCCCC1,-6.79%
17,Cc1ccc(OCCN2CCCC2)cc1.O=C(O)C(=O)O,7.22%
18,Cn1cc(CN2CCc3c([nH]c4ccccc34)C2C(C)(C)C)cn1 (stereo not drawn),-3.25%
19,Cc1ccccc1OCC(O)CN1CCN(CCN2C(=O)c3cccc4cccc(c34)C2=O)CC1 (stereo not drawn),-17.3%
20,Cc1cc(C)c2c(CN3CCN(Cc4ccc5c(c4)OCO5)CC3)cc(=O)oc2c1,-50.3%
21,CCCN=Cc1c(CCC)[nH]n(-c2nc3ccccc3s2)c1=O,-4.61%
